# Compound activity from PubChem BioAssay.
# An excerpt weighted towards active compounds, which were near 2.3% of everything screened.
# CHO-K1 Ca PAM: nonselective calcium activators in parental CHO-K1 cells, primary screen, counter-screen for M1 PAM project, cell-based, Fluo-8 calcium fluorescence, full deck, 1536-well. ATP EC20; 0% at ATP EC20, 100% at ATP max. activation, % at 3 µM. actives 0.02% (n = 360,000);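 active = activation above the run cutoff, the mean activation of all test compounds plus 3 SD, cut at about 40% in these data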;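 also: peak over basal fluorescence ratio in a 140 s read after ATP addition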
# M1 PAM: human M1 muscarinic receptor positive allosteric modulators, primary screen, CHO-K1 cells, Fluo-8 calcium fluorescence, 1536-well | Muscarinic acetylcholine receptor M1 (Homo sapiens), P11229 | CHO-K1 hM1, ACh EC20; 0% = ACh EC20, 100% = maximal ACh | activation, % at 3 µM | actives 0.088% (n = 360,000); in the data active = activation above about 19%, passing the limit was not always enough
# Target sequence (P11229 whole entry, looked up): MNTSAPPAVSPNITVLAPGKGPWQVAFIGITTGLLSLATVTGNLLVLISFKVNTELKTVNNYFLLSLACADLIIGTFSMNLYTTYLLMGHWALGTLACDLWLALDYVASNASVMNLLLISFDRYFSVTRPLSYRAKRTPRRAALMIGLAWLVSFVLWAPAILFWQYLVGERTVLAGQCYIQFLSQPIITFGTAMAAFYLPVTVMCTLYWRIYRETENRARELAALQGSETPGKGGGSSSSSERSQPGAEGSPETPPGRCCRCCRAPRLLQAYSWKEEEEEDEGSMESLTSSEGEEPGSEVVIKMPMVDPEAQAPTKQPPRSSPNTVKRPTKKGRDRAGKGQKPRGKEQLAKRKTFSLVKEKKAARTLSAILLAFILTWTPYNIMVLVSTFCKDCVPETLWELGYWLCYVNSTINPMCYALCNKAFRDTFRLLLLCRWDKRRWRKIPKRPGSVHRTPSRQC
# M1 ag: human M1 muscarinic receptor agonists, primary screen, Fluo-8 calcium fluorescence, CHO-K1 cells, HTS; Muscarinic acetylcholine receptor M1 (Homo sapiens), P11229; CHO-K1 hM1, agonist mode; 0% DMSO, 100% acetylcholine EC100; activation, % at 3 µM; actives 0.33% (n = 360,000);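 active = activation above the run's mean compound activation plus 3 SD, cut at about 16% in these data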;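 also: peak over basal fluorescence ratio within a 140 s kinetic read after compound addition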
# CHO-K1 Ca ag: counter-screen for M1 agonists: effect in parental CHO-K1 cells; actives 0.48% (n = 360,000); Fluo-8 calcium fluorescence; scaled to maximal ATP response, vehicle zero; activation, % at 3 µM; in the data active = activation above about 15%;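 also: untransfected CHO-K1 host cells lacking M1 receptor as counterscreen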
# CHO-K1 Ca antag: M1 antagonist counterscreen hit in parental CHO-K1 cells; actives 0.6% (n = 360,000); ATP-induced calcium, Fluo-8 fluorescence; inhibition, % at 3 µM;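 active = inhibition above a per-plate cutoff, the plate's mean sample inhibition plus 3 SD, cut at about 24% in these data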
# CHRM1 antagonist: human M1 muscarinic receptor antagonists, primary screen, CHO-K1 cells, Fluo-8 calcium fluorescence, 1536-well | Muscarinic acetylcholine receptor M1 (Homo sapiens), P11229 | CHO-K1 hM1, ACh EC80 antagonist | actives 1.3% (n = 360,000) | inhibition, % at 3 µM | AID 588852, 2011;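 active = percent inhibition above its own plate's cutoff, namely the mean of that plate's compound wells plus 3 SD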;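 also: peak over basal fluorescence ratio during 140 s after agonist addition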
# A number is an active result; - = inactive; . = not tested or not shown.
SMILES,CHO-K1 Ca PAM,M1 PAM,M1 ag,CHO-K1 Ca ag,CHO-K1 Ca antag,CHRM1 antagonist
O=C(COc1ccc(Cl)cc1Cl)Nc1ccc(CN2CCOCC2)cc1,-,-,-,-,-,-
C[N+]1(CC(=O)OC2CCCCCCCCCCC2)CCCC1,-,-,-,-,-,69
CCOc1ccccc1N1CCN(CC(O)COC2CCCc3ccccc32)CC1 (stereo not drawn),-,-,-,-,-,47.5
Nc1ncnc2c1ncn2[C@@H]1O[C@H](COP(=O)(O)OP(=O)(O)OP(=O)(O)O)[C@@H](O)[C@H]1O,-,-,52.9,36.7,-,-
CCCc1cc(C(=O)Nc2cc(OC)ccc2OC)cs1,-,-,-,-,25.1,-
N=c1c2c(ncn1CCN1CCOCC1)Oc1cc(O)ccc1C2c1ccccc1 (stereo not drawn),-,-,-,-,-,30
CC1=C(C(=O)N2CCOCC2)CC(CC(=O)NC2CCCCC2)C(=O)N1CCCN1CCCC1=O (stereo not drawn),-,-,-,-,-,-
CC(C)C[C@@H](CN)NC(=O)c1nc[nH]c1C(=O)N[C@@H](CC(=O)O)C(=O)CNC[C@H](C)NC(=O)c1nc[nH]c1C(=O)N[C@@H](CC(=O)O)C(=O)O,-,-,-,-,-,-
CCN1CCc2nc(NC(=O)c3ccccc3)sc2C1,-,-,-,-,-,-
Cc1ccc2nc(-c3ccccc3C)oc(=O)c2c1,-,-,-,-,-,-
Cc1c(NC(=O)c2cc(CC(C)C)on2)c(=O)n(-c2ccccc2)n1C,-,-,-,-,-,-
CCC(C(=O)c1ccc2ncccc2c1)c1ccccc1 (stereo not drawn),-,-,-,-,-,35
CC(C)NC(=O)Nc1ccc2c(c1)C(=O)N([C@@H](C)CO)C[C@H](C)[C@H](CN(C)S(=O)(=O)c1ccccc1)OCCCC[C@H](C)O2,-,-,-,-,-,-
CCOc1ccccc1N1CCN(C2=C(NS(=O)(=O)c3cccs3)C(=O)c3ccccc3C2=O)CC1,-,-,-,-,-,60
O=C1c2ccccc2C(=O)N1CC(=O)N1c2ccccc2Sc2ccc(C(F)(F)F)cc21,-,-,-,-,-,-
Cn1c(=O)c(C(=O)NNC(=O)c2ccccc2Br)c(O)c2ccccc21,-,-,-,-,-,-
Cc1cc(C)n(C(C)Sc2ccccc2)n1 (stereo not drawn),-,-,-,-,-,-
CC(SCC(=O)Nc1ccc(F)cc1)c1nc2ccccc2c(=O)[nH]1 (stereo not drawn),-,-,-,-,-,-
COc1cccc(C(=O)N2CCN(c3ccc(N4CCOCC4)nn3)CC2)c1,-,-,-,-,-,-
Cc1ccc(NC(=O)CN2CCN(C(=O)c3ccco3)CC2)cc1,-,-,-,-,-,-
CCOc1ccc2oc(C(=O)OC(C(=O)NC(N)=O)C(C)C)c(C)c2c1 (stereo not drawn),-,-,-,-,-,-
CCOC(=O)C1CCCN(C2=C(NS(=O)(=O)c3ccc(Br)cc3)C(=O)c3ccccc3C2=O)C1 (stereo not drawn),-,-,41.0,-,-,-
COC(=O)c1ccc(CN2CCN(C3CCCC3)C(CCO)C2)cc1 (stereo not drawn),-,-,-,-,-,92
Cc1ccc(-n2nnnc2CNC(=O)C(=O)c2c[nH]c3ccccc23)cc1C,-,-,-,-,-,-
COc1ccc(N(C(=O)c2snc(C(N)=O)c2N)C(C(=O)NCc2ccc(F)cc2)c2ccc(O)cc2)cc1 (stereo not drawn),-,-,-,-,-,-
SMILES,CHO-K1 Ca PAM,M1 PAM,M1 ag,CHO-K1 Ca ag,CHO-K1 Ca antag,CHRM1 antagonist
COC(=O)C(CC(=O)c1ccc(Br)cc1)n1nc(C)cc1C (stereo not drawn),-,-,-,-,-,-
CCc1sc(C(=O)Nc2ccccc2N2CCOCC2)cc1C,-,-,-,-,-,-
CC(C)C[C@H]1CN(CCCC[C@H]2CNC(=O)C(=O)N2CCc2ccc(O)cc2)C(=O)C(=O)N1CCC1CCCCC1,-,.,.,-,-,.
Cc1cc(C)n(-c2cccc3cccnc23)n1,-,-,-,-,-,-
Cc1cccc(N(C(=O)CNC(=O)c2ccco2)C(C(=O)NCC2CCCO2)c2ccccc2)c1 (stereo not drawn),-,-,-,-,-,23
Cc1cccc(/C=N/NC(=O)c2cc(C3CC3)nc3ccccc23)n1,-,-,-,-,25.8,-
CC1(C(=O)NS(=O)(=O)c2ccccc2Cl)CCN1C(=O)CC1CC1 (stereo not drawn),-,-,-,-,-,-
c1ccc(CNc2ncnc3scc(-c4cccs4)c23)nc1,-,-,-,-,-,29.5
CCCCN1CCc2[nH]c(=S)[nH]c(=O)c2C1,-,24.6,-,-,-,-
O=C(COC(=O)/C=C/c1ccccc1)Nc1ccc2c(c1)OCCO2,-,27,-,-,-,-
Cc1ccc(S(=O)(=O)N2CCC(=O)N([C@H](COC(=O)Nc3ccccc3)Cc3ccccc3)CC2)cc1,-,.,.,-,-,.
CC1(C)Cc2ccccc2C(N/N=C/c2ccc(Cl)cc2)=N1,-,-,-,-,-,-
O=C1c2cccc3c(O)ccc(c23)C(=O)N1c1ccc(Cl)cc1,-,-,77.5,18.4,-,44.8
Cc1onc(-c2c(Cl)cccc2Cl)c1C(=O)c1c[nH]c(C(=O)NCCCN2CCOCC2)c1,-,-,-,-,-,76
CN(C)CC(O)COc1cc2ccccc2cc1C(=O)N1CCCCC1 (stereo not drawn),-,-,-,-,-,33
CC(C)[N+](C)(C)CC(O)CN(c1ccccc1)c1ccccc1 (stereo not drawn),-,-,-,-,-,86
COc1ccc(/C=C/C2=CC(C)(C)NC(=S)N2)cc1OC,-,-,-,-,26.4,-
C[n+]1cccc(NC(=O)c2ccccc2)c1,-,.,.,-,-,.
CCN(CC)CCCn1c2c(c(SCC(=O)Nc3cc(OC)cc(OC)c3)nc1=O)CCC2,-,-,-,-,-,29.3
Cc1ccc2c(c1)N(C(=O)CCC(=O)N1CCN(c3ccccn3)CC1)CCO2,-,-,-,-,-,36
CCN(CC)C(=O)CSc1nsc(SCC(=O)N(CC)CC)c1C#N,-,-,-,-,26.3,-
CC(=O)NCCC(=O)N1CCCC(N(C)CCc2ccccc2)C1 (stereo not drawn),-,-,-,-,-,44.8
CC1C(=O)N(Cc2cn(CCC3OCCCO3)nn2)CCS(=O)(=O)N1Cc1ccc(-c2ccc(Cl)cc2)cc1 (stereo not drawn),-,-,-,-,-,-
